Experimental data reported in PubChem BioAssay AID1159580 (chemical genetic matrix, 2015).
About 2,000 (36%) of roughly 5,500 compounds were called active. Another 18% or so got no clear call; they are omitted. No stated cut-off is given here; in the data, active means normalized growth mostly below about 0.91 (no sharp cut-off); inconclusive means no clear call, values can overlap the other calls; inactive means mostly above about 0.92. This is one part of the list.

Experiment: chemical genetic growth profiling, strain panel (AID 1159580);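 further: tested at 20 µM; growth read once vehicle control cultures reached saturation at 30 °C; 1 = growth at the plate median or of vehicle wells; lower values mean less growth of the strain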
Details: growth OD

Measured: normalized growth

COC1=CC(=O)OC(CCc2ccc(OC)c(OC)c2)C1 (stereo unspecified)
inactive: S. cerevisiae deletion strains, locus YAL013W, strain DEP1, hits give low values 0.988 | S. cerevisiae deletion strains, locus YBR021W, strain FUR4, hits give low values 0.991 | S. cerevisiae deletion strains, locus YBR229C, strain ROT2, hits give low values 1.01 | S. cerevisiae deletion strains, locus YCL029C, strain bik1, hits give low values 1.03 | S. cerevisiae deletion strains, locus YDL035C, strain GPR1, hits give low values 1.01 | S. cerevisiae deletion strains, locus YDL074C, strain BRE1, hits give low values 1.02 | S. cerevisiae deletion strains, locus YDL101C, strain DUN1, hits give low values 1.01 | S. cerevisiae deletion strains, locus YDL134C, strain PPH21, hits give low values 1 | S. cerevisiae deletion strains, locus YDL185W, strain tfp1, hits give low values 1.02 | S. cerevisiae deletion strains, locus YDL192W, strain arf1, hits give low values 1.02 | S. cerevisiae deletion strains, locus YDR101C, strain arx1, hits give low values 1.01 | S. cerevisiae deletion strains, locus YDR150W, strain NUM1, hits give low values 1.01 | S. cerevisiae deletion strains, locus YDR162C, strain NBP2, hits give low values 1.01 | S. cerevisiae deletion strains, locus YDR318W, strain mcm21, hits give low values 1.01 | S. cerevisiae deletion strains, locus YDR388W, hits give low values 1.01 | S. cerevisiae deletion strains, locus YDR502C, strain sam2, hits give low values 1.01 | S. cerevisiae deletion strains, locus YEL061C, strain CIN8, hits give low values 1.01 | S. cerevisiae deletion strains, locus YER110C, hits give low values 1.02 | S. cerevisiae deletion strains, locus YER155C, strain BEM2, hits give low values 1.01 | S. cerevisiae deletion strains, locus YER167W, strain BCK2, hits give low values 1.02 | S. cerevisiae deletion strains, locus YGL078C, strain dbp3, hits give low values 1.02 | S. cerevisiae deletion strains, locus YGL086W, strain mad1, hits give low values 1.02 | S. cerevisiae deletion strains, locus YGL248W, strain PDE1, hits give low values 1.01 | S. cerevisiae deletion strains, locus YGR078C, strain PAC10, hits give low values 1.01 | S. cerevisiae deletion strains, locus YGR135W, strain pre9, hits give low values 1.01 | S. cerevisiae deletion strains, locus YGR229C, strain SMI1, hits give low values 1 | S. cerevisiae deletion strains, locus YGR252W, strain gcn5, hits give low values 1 | S. cerevisiae deletion strains, locus YHR030C, strain SLT2, hits give low values 1.01 | S. cerevisiae deletion strains, locus YHR079C, strain IRE1 (second series), hits give low values 1.01 | S. cerevisiae deletion strains, locus YHR094C, strain hxt1, hits give low values 1.01 | S. cerevisiae deletion strains, locus YHR129C, strain ARP1, hits give low values 1.01 | S. cerevisiae deletion strains, locus YHR200W, strain rpn10, hits give low values 1.01 | S. cerevisiae deletion strains, locus YIL066C, strain RNR3, hits give low values 1 | S. cerevisiae deletion strains, locus YIL073C, strain SPO22, hits give low values 1.07 | S. cerevisiae deletion strains, locus YIL125W, strain kgd1, hits give low values 1.02 | S. cerevisiae deletion strains, locus YIR030C, strain dcg1, hits give low values 1.01 | S. cerevisiae deletion strains, locus YJL095W, strain BCK1, hits give low values 1.02 | S. cerevisiae deletion strains, locus YJL134W, strain LCB3, hits give low values 1 | S. cerevisiae deletion strains, locus YJL168C, strain set2, hits give low values 1 | S. cerevisiae deletion strains, locus YJL187C, strain SWE1 (second series), hits give low values 1.01 | S. cerevisiae deletion strains, locus YJR043C, strain POL32, hits give low values 1.02 | S. cerevisiae deletion strains, locus YJR075W, strain HOC1, hits give low values 1.02 | S. cerevisiae deletion strains, locus YKL009W, strain mrt4, hits give low values 1.03 | S. cerevisiae deletion strains, locus YKL068W, hits give low values 1.01 | S. cerevisiae deletion strains, locus YKL085W, strain MDH1 (second series), hits give low values 1.01 | S. cerevisiae deletion strains, locus YKL085W, strain MDH1, hits give low values 1.01 | S. cerevisiae deletion strains, locus YKL190W, strain CNB1, hits give low values 1.01 | S. cerevisiae deletion strains, locus YKR001C, strain vps1, hits give low values 1.04 | S. cerevisiae deletion strains, locus YLR039C, strain RIC1, hits give low values 1.07 | S. cerevisiae deletion strains, locus YLR058C, strain SHM2, hits give low values 1.01 | S. cerevisiae deletion strains, locus YLR102C, strain apc9, hits give low values 1.01 | S. cerevisiae deletion strains, locus YLR262C, strain YPT6, hits give low values 1.07 | S. cerevisiae deletion strains, locus YLR268W, strain sec22, hits give low values 1.01 | S. cerevisiae deletion strains, locus YLR330W, strain CHS5, hits give low values 1.01 | S. cerevisiae deletion strains, locus YLR342W, strain FKS1 (second series), hits give low values 1.01 | S. cerevisiae deletion strains, locus YLR371W, strain rom2, hits give low values 1.01 | S. cerevisiae deletion strains, locus YLR418C, strain cdc73, hits give low values 1.01 | S. cerevisiae deletion strains, locus YML016C, strain PPZ1, hits give low values 1.01 | S. cerevisiae deletion strains, locus YML032C, strain rad52, hits give low values 1.04 | S. cerevisiae deletion strains, locus YML124C, strain tub3, hits give low values 1.02 | S. cerevisiae deletion strains, locus YMR078C, strain ctf18, hits give low values 1.02 | S. cerevisiae deletion strains, locus YMR223W, strain ubp8, hits give low values 1.02 | S. cerevisiae deletion strains, locus YMR263W, strain SAP30, hits give low values 1.01 | S. cerevisiae deletion strains, locus YMR307W, strain GAS1, hits give low values 1.03 | S. cerevisiae deletion strains, locus YNL067W, strain RPL9B, hits give low values 1.01 | S. cerevisiae deletion strains, locus YNL128W, strain TEP1, hits give low values 1.01 | S. cerevisiae deletion strains, locus YNL153C, strain GIM3, hits give low values 1.01 | S. cerevisiae deletion strains, locus YNL233W, strain BNI4, hits give low values 1 | S. cerevisiae deletion strains, locus YNL250W, strain rad50, hits give low values 1.01 | S. cerevisiae deletion strains, locus YNL271C, strain bni1, hits give low values 1.01 | S. cerevisiae deletion strains, locus YNL298W, strain CLA4, hits give low values 1.02 | S. cerevisiae deletion strains, locus YNL307C, strain MCK1, hits give low values 1.01 | S. cerevisiae deletion strains, locus YNL322C, strain KRE1, hits give low values 1.01 | S. cerevisiae deletion strains, locus YNR052C, strain pop2, hits give low values 1.02 | S. cerevisiae deletion strains, locus YOL006C, strain TOP1, hits give low values 1.09 | S. cerevisiae deletion strains, locus YOL012C, strain htz1 1.25 | S. cerevisiae deletion strains, locus YOL147C, strain pex11, hits give low values 1.01 | S. cerevisiae deletion strains, locus YOR061W, strain CKA2, hits give low values 1.01 | S. cerevisiae deletion strains, locus YOR069W, strain VPS5, hits give low values 1 | S. cerevisiae deletion strains, locus YOR136W, strain idh2, hits give low values 1.02 | S. cerevisiae deletion strains, locus YOR144C, strain elg1, hits give low values 1.02 | S. cerevisiae deletion strains, locus YOR184W, strain ser1, hits give low values 1.03 | S. cerevisiae deletion strains, locus YOR316C, strain cot1, hits give low values 1.02 | S. cerevisiae deletion strains, locus YPL055C, strain LGE1, hits give low values 1.02 | S. cerevisiae deletion strains, locus YPL241C, strain CIN2, hits give low values 1 | S. cerevisiae deletion strains, locus YPR119W, strain clb2, hits give low values 1.01 | S. cerevisiae deletion strains, locus YPR141C, strain kar3, hits give low values 1.03 | S. cerevisiae deletion strains, locus YPR163C, strain tif3, hits give low values 1.02 | S. cerevisiae deletion strains, locus YPR167C, strain met16, hits give low values 1.02 | S. cerevisiae deletion strains, strain wtn01, hits give low values 1.01 | S. cerevisiae strains, strain wild type, hits give low values 0.999
